# Among all 38,000 compounds or so, about 1,200 (3.2%) showed an effect of 50% or more. The median lay at about -58%. Only a selection was taken, and strong results are over-represented in it overall.
# Test system: Plasmodium falciparum
# Test: Calibr Malaria Delayed Death Assay SOP
# Assay type: functional, organism-based
# Parameters: scale not given: in the data most compounds retested in dose-response had high values
# Settings: concentration 4.99e-06 (unit not given; other assays of the set use mol/L)
row,SMILES,Percent Effect
1,CCc1cccc(N2CCC(NC(=O)c3ccco3)CC2)c1,59.23%
2,Cc1cc(NC(=O)N2CCCC2C(C)(C)O)c2ncccc2c1 (stereo not given),-22.81%
3,O=C(Cc1ccc2c(c1)CCC2)NC1CCN(Cc2ccccc2)CC1,27.79%
4,CCN1CCN(C2CCN(Cc3ncc(C(C)(C)C)o3)CC2)C1=O,51.71%
5,Cc1ccc2[nH]c(-c3cn(C4CCNCC4)nn3)nc2c1C,85.1%
6,COc1cc(NC(=O)c2cc(Cl)ccc2F)c(C(=O)N(C)C)cc1OC,-86.88%
7,Cn1cnc2nc3n(c2c1=O)CCC3,-114.6%
8,CCCNS(=O)(=O)c1ccc2[nH]c(=O)cc(C)c2c1,-19.76%
9,CC(C)CNC(=O)c1cccc(Oc2ccc3nncn3n2)c1,-53.64%
10,Cc1nc(NC2CCS(=O)(=O)CC2)cc(C2CCCNC2)n1 (stereo not given),-36.14%
11,Cc1ccsc1CN(CCN(C)C)C(=O)c1ccccc1C#N,59.93%
12,CC(C)CN1CCCC2(CCN(c3ccc(C#N)cn3)C2)C1.O=C(O)C(F)(F)F (stereo not given),4.981%
13,COc1ccccc1C(=O)Nc1nc2c(s1)CN(S(=O)(=O)C1CC1)CC2,-86.55%
14,CCc1nc2c(c(C)c(C)n2Cc2cccnc2)c(N)c1C,18.39%
15,Cc1cnn(CC2CCCN2C(=O)c2n[nH]c3ccccc23)c1 (stereo not given),-56.22%
16,CC(C)(C)C(=O)NCCNCc1ccc(Cl)c2cccnc12,76.99%
17,CN(Cc1cccnc1)[C@@H]1CN(Cc2nccn2C)[C@@H]2CCCO[C@H]12.O=C(O)C(F)(F)F.O=C(O)C(F)(F)F.O=C(O)C(F)(F)F.O=C(O)C(F)(F)F,-14.02%
18,Fc1ccc(CC2CCN(Cc3nccs3)CC2)cc1,0.00383%
19,CN(C)C(=O)CO[C@H]1CN(Cc2ccc3c(c2)OCO3)[C@@H]2COC[C@H]12.O=C(O)C(F)(F)F,-65.25%
20,CCn1ncnc1CN1CCc2[nH]cnc2C1Cc1ccccc1 (stereo not given),-69.64%
21,CN1CCO[C@@H]2CN(S(=O)(=O)c3cccnc3)C[C@@H]2C1.O=C(O)C(F)(F)F.O=C(O)C(F)(F)F,-85.76%
22,CN1CCC2(CC1)CN(C(=O)c1cccnc1)c1ccc(Cl)cc12,55.37%
23,COCC1CC2(CCN(Cc3ccoc3)CC2)CN1Cc1ccccn1 (stereo not given),55.13%
24,CN1CC(=O)N(c2ccccc2)CC12CCN(C(=O)CC1CC1)C2.O=C(O)C(F)(F)F (stereo not given),-38.66%
25,CCn1ccnc1CN1CCCC(CO)(Cc2cccc(Cl)c2)C1 (stereo not given),76.24%

row,SMILES,Percent Effect
1,CCN1CCN(CCNC(=O)c2sc(C(C)C)nc2C)CC1,-17.43%
2,CC(C)c1nn(C)c(N(C)C)c1CNC1CCc2cc(F)ccc21.Cl (stereo not given),-3.129%
3,Cc1nc(N2CCCC2)nc2c1CCN(Cc1nccn1C)CC2.O=C(O)C(F)(F)F,-65.41%
4,CO[C@H]1CCN(C2CCC2)[C@@H]2CN(Cc3ccncc3)C[C@H]12.O=C(O)C(F)(F)F.O=C(O)C(F)(F)F.O=C(O)C(F)(F)F,-45.55%
5,Cc1nc(CN2CC[C@@H](OCC3CC3)[C@@H]2Cc2cccnc2)cs1.O=C(O)C(F)(F)F.O=C(O)C(F)(F)F,6.851%
6,COc1cccc(CNC2CCCOc3cc(C)ccc32)n1 (stereo not given),67.49%
7,Cc1cc(C)c(CNC(=O)C(C)Oc2ccccc2F)c(=O)[nH]1 (stereo not given),-101.9%
8,CCc1nc(CN2CCCC(N(C)Cc3nc(C)c(C)o3)C2)no1 (stereo not given),-5.85%
9,CCN1CC2(CC1=O)CN(C(C)=O)CCN(C(=O)NC)C2 (stereo not given),-42.52%
10,CCc1nnc(SCc2nonc2C)n1C,-83.75%
11,CCN1CCN(c2ccc(F)cc2C(C)NCc2noc(C)n2)CC1 (stereo not given),52.85%
12,c1ccc(C2CN(C3CC3)CC3(CCN(Cc4ncc[nH]4)CC3)C2)cc1 (stereo not given),35.37%
13,COCCN(c1cc(C)nc2nc(C(F)(F)F)nn12)C1CCCC1,-69.88%
14,CCOC[C@@H]1CC[C@H]2[C@H](CCN2C(=O)c2ccncc2F)O1,-16.41%
15,COc1nn(C)c2c1CCCN(C(=O)c1cscn1)C2,-85.03%
16,CSc1ccc(-c2nc(CN3CCC(C(N)=O)CC3)c(C)o2)cc1,-89.92%
17,COc1c(CNC2CCOc3ccccc32)c(C(C)C)nn1C (stereo not given),-23.6%
18,Cc1cccc(NC(=O)N2CCn3cnc(COCC4CC4)c3C2)c1,-185.1%
19,COc1ccc2c(c1)NC(=O)C2OC(=O)Cc1ccccc1C (stereo not given),10.16%
20,CC(=O)N1CC[C@H]2[C@H](C[C@@H](Cn3cncn3)N2c2nccs2)C1.O=C(O)C(F)(F)F,-37.22%
21,O=C(C[S+]([O-])Cc1cccc(Cl)c1)NC1CCCC1 (stereo not given),-107.7%
22,O=C(c1cnn[nH]1)N(CCCO)Cc1cccnc1,-126.7%
23,Fc1ccc(CNCCn2cccn2)c(Cl)c1,-121.7%
24,O=C(Cc1ccccn1)N1CCc2ncnc(NC3CCC3)c2CC1.O=C(O)C(F)(F)F,-99.33%
25,Cl.Cl.NCC1[C@H]2CN(CCc3ccccc3)C[C@@H]12 (stereo not given in full),86.43%

row,SMILES,Percent Effect
1,NCC(=O)N1CCCCC1c1ccc(F)cc1 (stereo not given),85.19%
2,O=C(CNCC1(O)CCCN(Cc2cccc(F)c2F)C1=O)NC1CC1 (stereo not given),-101.8%
3,Cc1c(C)n(Cc2ccncc2)c2nc3c(c(N)c12)CCCC3,-16.59%
4,CC(NCCCc1cnn(C)c1)c1ccc(Cl)s1 (stereo not given),14.15%
5,CC1CCCN(c2ncc(C(=O)NCc3ccc(F)c(Cl)c3)c(N)n2)C1 (stereo not given),-82.32%
6,Fc1cnc(N2CCN3C[C@H](Oc4cccnc4)C[C@H]3C2)nc1.O=C(O)C(F)(F)F.O=C(O)C(F)(F)F.O=C(O)C(F)(F)F,-67.51%
7,CC(C)n1nnnc1-c1ccc(NC(=O)N(C)CCN(C)C)cc1F,-66.24%
8,CCCOC1Sc2nnc(C)n2N=C1c1ccccc1 (stereo not given),-105.9%
9,Fc1ccccc1OCCN1CCCCC1Cn1cncn1 (stereo not given),-107.8%
10,CCC[C@H]1CN(C(=O)c2ccc3[nH]c(CO)nc3c2)C[C@@H]1N,-26.19%
11,CCC1=NN2C(=N)/C(=C\c3cccn3-c3ccc(Cl)cc3)C(=O)N=C2S1,17.01%
12,O=C(NC1CCN(CC2CC2)C1)c1ccc(N2CCC(O)CC2)cc1 (stereo not given),-9.255%
13,COc1ccc(C(O)CN2CC(n3cc(C)cn3)C2)cc1 (stereo not given),19.27%
14,CCN1CCN(c2ccc(F)cc2C(C)NCc2ccnn2C)CC1 (stereo not given),75.25%
15,COc1ccc(Cn2cc(C(=O)N(C)Cc3ccn[nH]3)nn2)cc1,-12.45%
16,CN1CC=C(CCN(C)C(=O)CCc2ccccc2)CC1,19.5%
17,Cc1nc(C)c(CNCC2CCCn3ccnc32)s1 (stereo not given),-88.04%
18,O=C(CSc1ccc2c(c1)OCCO2)NS(=O)(=O)c1ccccc1Br,-14.98%
19,Cc1nccn1CCCN1CCCC(c2ccccc2)C1 (stereo not given),77.62%
20,Cc1[nH]c(=O)[nH]c(=O)c1CN1CCCC(CCc2ccc(F)cc2F)C1 (stereo not given),49.97%
21,COc1cc(CNC(C)c2ccc(F)c(F)c2)cc2c1OCCO2.O=C(O)C(=O)O (stereo not given),-10.9%
22,CNC(=O)[C@H]1C[C@@H]2CN(C(=O)c3cccnc3)C[C@@H]2N1S(C)(=O)=O.O=C(O)C(F)(F)F,-51.87%
23,Cc1ccc(F)c(S(=O)(=O)NCCc2nnc[nH]2)c1,-33.36%
24,Cc1cnc(C)c(N2CCCC(CO)(Cc3cccc(Cl)c3)C2)n1 (stereo not given),-85.57%
25,CN(C)C(=O)CC1CC2(CCN(Cc3cccs3)CC2)c2ccccc21.O=C(O)C(F)(F)F (stereo not given),22.44%

row,SMILES,Percent Effect
1,Cc1oc(-c2cc(F)cc(F)c2)nc1CN1C[C@@H](C)NC[C@@H]1C,59.48%
2,Nc1nc2c(c(NC(=O)Nc3ccc(Cl)c(Cl)c3)n1)CCCC2,-65.1%
3,COCc1ncc(CN(CCN(C)C)Cc2ccc(C)s2)cn1,1.94%
4,O=C(CN(CC(O)c1ccc(F)cc1)C1CC1)Nc1cccnc1 (stereo not given),-24.09%
5,COc1ccc(OC)c(CN2CCN(Cc3cscn3)CC2)c1,-31.14%
6,CN(C(=O)Cn1nc(-c2ccc(Cl)cc2)ccc1=O)C1CCS(=O)(=O)C1 (stereo not given),1.296%
7,CN(C)[C@@H]1CCN(S(C)(=O)=O)[C@H]1Cc1ccccc1,16.37%
8,Cc1nn(C)c(Oc2ccc(Cl)cc2)c1CN1CCC(CN)C1 (stereo not given),92.45%
9,CCC(Nc1nc(CCN)nc2ccccc12)c1cc(C)ccn1 (stereo not given),-26.25%
10,C[C@@H](O)CNc1c(NCc2ccco2)c(=O)c1=O,-66.82%
11,CNC(=O)c1cc2c(nc1NCC(C)C)CCN(c1ccncn1)CC2.O=C(O)C(F)(F)F,13.05%
12,CCC(=O)N(C)C1CCN(Cc2ncc(C)c(OC)c2C)CC1,-107.4%
13,CCS(=O)(=O)N1CCCn2c(nc(CN3CCCC3)cc2=O)C1,-41.77%
14,CCOc1ccc(OCC)c(NCc2cc(C)on2)c1,-105.8%
15,CCc1cc(CN(C)C(=O)c2cnc3c(c2)nc(N)n3CC)on1,-104.3%
16,Cc1cc(C)n(C2CN(CCc3ccncc3)C2)n1,-117%
17,COCCN1CCCC(c2nccnc2Nc2nc(C)cs2)C1 (stereo not given),-10.08%
18,CN(C(=O)c1cccnc1)C1CCCN(CCc2ccccc2)C1 (stereo not given),-66.95%
19,COC(=O)CCNC(=O)c1cc(-c2ccc(OC)cc2)nn1C,-127.7%
20,O=C(C1CCOC1)N1CCN(Cc2ccncc2)c2ncccc2C1 (stereo not given),-72.96%
21,Cc1ccc(CCNC(=O)Cn2nc(C)n(Cc3ccccc3)c2=O)s1,-1.162%
22,O=C(c1cn[nH]c1)N1CCC2(CCCN(Cc3ccc(F)c(F)c3)C2)C1 (stereo not given),-30.22%
23,Cc1ccc2cccc(S(=O)(=O)N(C)CC3CCN(C)C3)c2n1 (stereo not given),35.25%
24,Cn1cc(C[C@H]2[C@H](O)CCN2Cc2ccc(F)cc2)cn1.O=C(O)C(F)(F)F,1.719%
25,O=C(CCc1cscn1)N1CCCC(c2ccn[nH]2)C1 (stereo not given),-83.54%

# — ChEMBL document CHEMBL3988442, “University of Dundee, Small-Polar-MMV Screening Library” (2021)
